Reference: paper PMC7862700, “An all-to-all approach to the identification of sequence-specific readers for epigenetic DNA modifications on cytosine”

Columns and labels:
Test in all cases: DAPPL (digital affinity profiling via proximity ligation, sequencing); 10 mM Tris-HCl pH 7.5, 50 mM NaCl, 1 mM DTT, 4% glycerol, room temperature, 30 min; GST-TFs on glutathione beads, 16-mer random dsDNA library, 0.1% formaldehyde crosslink after washing; high values mean tight binding
Details in all cases: protein: recombinant; tags: N-terminal GST; dsDNA, one strand shown
ELK1 = target: T1, ELK1 (Homo sapiens, UniProt P19419 1-428)
T1 sequence: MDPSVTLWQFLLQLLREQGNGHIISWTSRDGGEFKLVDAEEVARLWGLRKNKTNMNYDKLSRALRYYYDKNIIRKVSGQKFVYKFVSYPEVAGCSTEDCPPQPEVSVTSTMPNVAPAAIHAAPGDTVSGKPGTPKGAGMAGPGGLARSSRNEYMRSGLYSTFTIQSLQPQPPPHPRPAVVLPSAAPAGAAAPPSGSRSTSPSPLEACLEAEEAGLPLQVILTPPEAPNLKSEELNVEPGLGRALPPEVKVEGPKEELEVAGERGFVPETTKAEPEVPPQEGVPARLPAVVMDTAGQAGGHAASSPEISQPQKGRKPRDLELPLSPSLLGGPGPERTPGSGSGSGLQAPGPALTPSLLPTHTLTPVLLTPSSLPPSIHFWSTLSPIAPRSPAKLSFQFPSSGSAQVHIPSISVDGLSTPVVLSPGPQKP
In short: (§1)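 Pools were built from human transcription factors expressed in yeast as GST fusions, captured on glutathione beads and DNA-barcoded, along with a tag-only sample. Incubation with 200 nmole of a 16-mer random double-stranded DNA library lasted 30 min at room temperature in Tris/NaCl/DTT/glycerol buffer, and was followed by washing, 0.1% formaldehyde crosslinking, proximity ligation, PCR amplification and Illumina NextSeq500 sequencing. Binding signal is the quotient of each hexamer's read frequency for a factor and its frequency for the tag-only sample.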

GABPA = target: T2, GABPA (Homo sapiens, UniProt Q06546 1-454)
T2 sequence: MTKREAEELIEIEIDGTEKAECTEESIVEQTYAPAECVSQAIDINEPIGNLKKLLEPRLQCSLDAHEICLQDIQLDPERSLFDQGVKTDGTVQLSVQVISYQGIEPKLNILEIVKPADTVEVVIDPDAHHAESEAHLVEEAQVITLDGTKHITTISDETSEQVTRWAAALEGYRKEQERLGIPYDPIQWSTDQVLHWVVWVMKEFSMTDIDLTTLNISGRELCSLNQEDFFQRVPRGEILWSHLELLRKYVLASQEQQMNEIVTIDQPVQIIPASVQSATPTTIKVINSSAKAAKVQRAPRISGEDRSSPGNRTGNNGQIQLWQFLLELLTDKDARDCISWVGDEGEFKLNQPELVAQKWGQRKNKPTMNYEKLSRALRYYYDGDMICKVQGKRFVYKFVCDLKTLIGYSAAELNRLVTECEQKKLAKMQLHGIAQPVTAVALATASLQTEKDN
In short: as §1

ERG = target: T3, ERG (Homo sapiens, UniProt P11308 1-479)
T3 sequence: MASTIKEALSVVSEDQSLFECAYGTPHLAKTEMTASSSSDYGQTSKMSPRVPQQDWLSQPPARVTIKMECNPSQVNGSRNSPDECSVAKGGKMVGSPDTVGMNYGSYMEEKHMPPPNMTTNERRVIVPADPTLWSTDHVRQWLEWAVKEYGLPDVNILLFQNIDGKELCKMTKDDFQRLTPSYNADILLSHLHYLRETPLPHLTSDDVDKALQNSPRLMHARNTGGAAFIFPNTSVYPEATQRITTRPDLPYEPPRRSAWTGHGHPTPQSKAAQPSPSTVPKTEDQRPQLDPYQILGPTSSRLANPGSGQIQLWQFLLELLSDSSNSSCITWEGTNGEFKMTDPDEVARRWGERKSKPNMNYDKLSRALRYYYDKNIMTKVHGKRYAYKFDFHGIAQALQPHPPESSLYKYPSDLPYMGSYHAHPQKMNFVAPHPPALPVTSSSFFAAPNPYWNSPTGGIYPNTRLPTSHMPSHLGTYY
In short: as §1

ELF1 = ELF1 (Homo sapiens, UniProt P32519 1-619)
ELF1, sequence (P32519 whole entry): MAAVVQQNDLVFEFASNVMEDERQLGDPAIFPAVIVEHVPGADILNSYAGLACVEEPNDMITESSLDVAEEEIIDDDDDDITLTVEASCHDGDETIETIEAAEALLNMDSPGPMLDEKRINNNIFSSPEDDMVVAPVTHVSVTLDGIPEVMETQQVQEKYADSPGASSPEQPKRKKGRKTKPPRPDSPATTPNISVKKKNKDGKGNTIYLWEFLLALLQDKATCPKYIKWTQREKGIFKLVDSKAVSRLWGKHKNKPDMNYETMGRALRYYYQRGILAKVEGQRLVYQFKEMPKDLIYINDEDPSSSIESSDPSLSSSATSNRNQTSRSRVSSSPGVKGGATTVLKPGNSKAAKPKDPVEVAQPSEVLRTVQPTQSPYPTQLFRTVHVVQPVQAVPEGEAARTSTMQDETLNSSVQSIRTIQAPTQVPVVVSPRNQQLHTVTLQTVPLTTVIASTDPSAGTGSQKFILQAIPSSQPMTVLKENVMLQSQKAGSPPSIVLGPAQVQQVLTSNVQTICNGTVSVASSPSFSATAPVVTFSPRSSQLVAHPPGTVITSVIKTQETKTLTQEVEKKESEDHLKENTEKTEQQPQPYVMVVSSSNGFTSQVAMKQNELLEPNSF
In short: as §1

EHF = target: T4, EHF (Homo sapiens, UniProt Q9NZC4 1-300)
T4 sequence: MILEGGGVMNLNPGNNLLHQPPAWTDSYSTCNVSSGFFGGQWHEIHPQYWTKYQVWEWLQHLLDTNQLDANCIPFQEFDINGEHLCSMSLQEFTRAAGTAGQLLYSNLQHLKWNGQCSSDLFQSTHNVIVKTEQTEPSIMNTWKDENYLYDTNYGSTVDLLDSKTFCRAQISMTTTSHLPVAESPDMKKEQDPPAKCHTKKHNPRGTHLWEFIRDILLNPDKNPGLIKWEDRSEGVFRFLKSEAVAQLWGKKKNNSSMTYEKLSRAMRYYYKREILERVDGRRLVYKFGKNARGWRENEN
In short: as §1

SPIB = SPIB (Homo sapiens, UniProt Q01892 1-262)
SPIB, sequence (Q01892 whole entry): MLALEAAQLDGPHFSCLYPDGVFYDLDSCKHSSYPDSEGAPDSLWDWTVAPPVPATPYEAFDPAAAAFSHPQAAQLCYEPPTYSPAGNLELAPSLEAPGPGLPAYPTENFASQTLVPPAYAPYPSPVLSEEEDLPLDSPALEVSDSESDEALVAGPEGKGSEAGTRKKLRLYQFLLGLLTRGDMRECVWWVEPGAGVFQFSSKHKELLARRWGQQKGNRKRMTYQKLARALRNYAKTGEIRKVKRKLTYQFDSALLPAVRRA
In short: as §1

FEV = target: T5, FEV (Homo sapiens, UniProt Q99581 1-238)
T5 sequence: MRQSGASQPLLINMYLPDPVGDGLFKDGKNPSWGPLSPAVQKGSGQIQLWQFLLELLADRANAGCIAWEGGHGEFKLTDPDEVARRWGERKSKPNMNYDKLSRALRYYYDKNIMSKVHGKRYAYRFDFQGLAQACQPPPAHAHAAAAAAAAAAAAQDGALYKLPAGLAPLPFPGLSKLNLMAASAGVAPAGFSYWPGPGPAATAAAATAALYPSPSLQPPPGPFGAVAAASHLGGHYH
In short: as §1

ETV5 = ETV5 (Homo sapiens, UniProt P41161 1-510)
ETV5, sequence (P41161 whole entry): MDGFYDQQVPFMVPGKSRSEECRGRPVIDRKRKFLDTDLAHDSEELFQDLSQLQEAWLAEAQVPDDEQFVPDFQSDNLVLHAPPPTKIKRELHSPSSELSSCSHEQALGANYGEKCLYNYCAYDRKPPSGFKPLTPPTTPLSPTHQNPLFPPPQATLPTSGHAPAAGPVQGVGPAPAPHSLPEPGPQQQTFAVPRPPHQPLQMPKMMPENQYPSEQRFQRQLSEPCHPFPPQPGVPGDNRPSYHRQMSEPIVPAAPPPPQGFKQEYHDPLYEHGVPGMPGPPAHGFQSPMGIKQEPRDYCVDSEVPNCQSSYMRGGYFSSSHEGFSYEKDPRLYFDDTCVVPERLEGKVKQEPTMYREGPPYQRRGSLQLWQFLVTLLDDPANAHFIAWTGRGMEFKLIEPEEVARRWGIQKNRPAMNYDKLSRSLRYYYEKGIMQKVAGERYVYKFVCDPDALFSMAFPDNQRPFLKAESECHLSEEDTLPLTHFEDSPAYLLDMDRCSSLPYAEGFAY
In short: as §1

ELF4 = ELF4 (Homo sapiens, UniProt Q99607 1-663)
ELF4, sequence (Q99607 whole entry): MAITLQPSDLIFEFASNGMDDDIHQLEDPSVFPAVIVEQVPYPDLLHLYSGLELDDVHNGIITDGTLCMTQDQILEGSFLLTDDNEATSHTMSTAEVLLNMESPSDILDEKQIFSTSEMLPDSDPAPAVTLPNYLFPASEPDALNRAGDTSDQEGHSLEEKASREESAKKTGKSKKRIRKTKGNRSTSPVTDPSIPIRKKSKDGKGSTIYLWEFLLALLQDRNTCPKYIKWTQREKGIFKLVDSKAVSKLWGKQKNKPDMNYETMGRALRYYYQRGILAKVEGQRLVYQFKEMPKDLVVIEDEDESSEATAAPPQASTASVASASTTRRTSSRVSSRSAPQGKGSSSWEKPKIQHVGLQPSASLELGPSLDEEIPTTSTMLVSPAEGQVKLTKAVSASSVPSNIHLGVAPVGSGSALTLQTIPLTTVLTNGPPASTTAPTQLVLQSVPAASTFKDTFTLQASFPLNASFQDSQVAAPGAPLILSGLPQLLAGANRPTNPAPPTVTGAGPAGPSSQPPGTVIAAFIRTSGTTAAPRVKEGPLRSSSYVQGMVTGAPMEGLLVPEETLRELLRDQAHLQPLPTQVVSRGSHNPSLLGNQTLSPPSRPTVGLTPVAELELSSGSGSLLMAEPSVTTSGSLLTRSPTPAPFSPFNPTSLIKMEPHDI
In short: as §1

Sequence: TGATAC
- binding signal (ELK1): 1.17 fold enrichment (6-mer frequency, TF over GST control)
- binding signal (GABPA): 1.16 fold enrichment (6-mer frequency, TF over GST control)
- binding signal (ERG): 1.13 fold enrichment (6-mer frequency, TF over GST control)
- binding signal (ELF1): 1.14 fold enrichment (6-mer frequency, TF over GST control)
- binding signal (EHF): 1.11 fold enrichment (6-mer frequency, TF over GST control)
- binding signal (SPIB): 1.12 fold enrichment (6-mer frequency, TF over GST control)
- binding signal (FEV): 1.21 fold enrichment (6-mer frequency, TF over GST control)
- binding signal (ETV5): 1.1 fold enrichment (6-mer frequency, TF over GST control)
- binding signal (ELF4): 1.13 fold enrichment (6-mer frequency, TF over GST control)
